# Rows were chosen to be rich in hits. Some 2.2% of all compounds tested hit in one or more screens of this group.
# OPRM1-OPRD1 ag – agonists of human mu-delta opioid receptor heterodimerization; P35372+P41143; cells, OPRM1-OPRD1 heterodimerization, luminescence; activation, % at 9.3 µM; 340,000 tested, 0.3% active;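 also: 0% = vehicle-treated cells and 100% = reference agonist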
# sPLA2-III inh – Blocks human group III sPLA2 activity; Q9NZ20; QFRET BODIPY PC-A2 liposome hydrolysis, fluorescence; inhibition, % at 12.2 µM; 370,000 tested, 0.56% active;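 active = inhibition above mean plus 3 SD of compounds lying within the high and low control bounds, cut at about 19% in these data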;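 also: 0% = median of test compound wells and 100% = no enzyme DMSO wells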
# Target sequence (Q9NZ20 whole entry, looked up): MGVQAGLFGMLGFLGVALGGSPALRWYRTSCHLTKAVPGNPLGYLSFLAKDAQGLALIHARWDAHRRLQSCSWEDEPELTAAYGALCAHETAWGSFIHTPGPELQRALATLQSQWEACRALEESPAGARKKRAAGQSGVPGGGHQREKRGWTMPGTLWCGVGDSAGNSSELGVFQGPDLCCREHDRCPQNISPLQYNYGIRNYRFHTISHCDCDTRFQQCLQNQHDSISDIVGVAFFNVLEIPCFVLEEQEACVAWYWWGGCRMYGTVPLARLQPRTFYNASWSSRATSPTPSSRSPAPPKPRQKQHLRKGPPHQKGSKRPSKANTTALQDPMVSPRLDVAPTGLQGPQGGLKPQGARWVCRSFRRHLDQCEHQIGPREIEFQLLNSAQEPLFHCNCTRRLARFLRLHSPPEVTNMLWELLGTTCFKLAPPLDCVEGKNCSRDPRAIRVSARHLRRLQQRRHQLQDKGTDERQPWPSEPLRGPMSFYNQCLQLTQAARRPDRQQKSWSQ
# HTR5A inv ag – inverse agonist of human HTR5A in OPRM1-OPRD1 counter-screen; P47898; HTR5A cell line, luminescence, inverse agonism; inhibition, % at 9.3 µM; 340,000 tested, 0.083% active; AID 504634; in the data active = inhibition mostly above about 23%, no sharp cut-off; inactive = mostly below about 18%;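 also: 0% = cells with DMSO and 100% = no-cell wells with DMSO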
# HTR5A ag – counter-screen for OPRM1-OPRD1 agonists: human HTR5A agonism; P47898; HTR5A agonist assay, luminescence, cell-based; activation, % at 9.3 µM; 340,000 tested, 0.61% active; in the data active = activation mostly above about 9.5%, no sharp cut-off; inactive = mostly below about 7.6%;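 also: 0% = cells with vehicle only and 100% = reference agonist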
# HTR2A ag – activates the mouse 5-HT2A serotonin receptor. P35363. AID 624169. activation, % at 7.6 µM. CHO-K1 mHTR2A beta-arrestin complementation, luminescence; percent of 30 µM serotonin response. 360,000 tested, 0.66% active;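 active = activation above a run cutoff, the mean activation of all tested compounds plus 3 SD, cut at about 14% in these data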;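 also: 0% = plate median of compound wells and 100% = 30 µM serotonin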
# MOR-DOR inv ag – inverse agonist of human OPRM1-OPRD1 heterodimerization; inhibition, % at 9.3 µM; P35372+P41143; 340,000 tested, 0.21% active; cell-based MOR-DOR heterodimer luminescence, inverse agonism; in the data active = inhibition above about 22%, passing the limit was not always enough;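 also: 0% = cells with DMSO and 100% = wells without cells with DMSO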
# OPRM1-D1 ag cf – OPRM1-OPRD1 heterodimer agonism, confirmation. shares compounds with OPRM1-OPRD1 ag. cells, MOR-DOR heterodimerization, luminescence complementation. activation, % at 9.3 µM. 830 tested, 45% active;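 also: 0% = vehicle-treated cells and 100% = reference agonist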
# HTR5A ag counter – activates human HTR5A in OPRM1-OPRD1 agonist counter-screen; shares compounds with OPRM1-OPRD1 ag; HTR5A agonist counterscreen, cell luminescence; activation, % at 9.3 µM; 830 tested, 8% active; AID 504905; in the data active = activation above about 17%;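 also: 0% = vehicle-treated cells and 100% = reference agonist response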
# The depositor's hits bear a star; i = inactive; . = no result shown. Rule as the data show it, unless noted: active = activation above about 18%; inactive = the rest.
SMILES,OPRM1-OPRD1 ag,sPLA2-III inh,HTR5A inv ag,HTR5A ag,HTR2A ag,MOR-DOR inv ag,OPRM1-D1 ag cf,HTR5A ag counter
CC(C)(C)CCN1CCC[C@H](NC(=O)COc2ccc(F)c(Cl)c2)C1,.,-2.2,.,.,.,.,.,.
COc1ccc(/C=C/C(=O)NC(=S)NCCc2ccc(OC)c(OC)c2)cc1,29.9*,-12.9,-4.9,5.1,2.0,-168.3,54.8*,3.0
CC1CN(C)C(C)c2c1oc1ccc(N)cc21 (stereo unspecified),71.7*,4.7,-12.1,-3.4,2.2,-373.2,58.4*,4.0
CC(=O)Nc1sc2c(c1C#N)CCC(C)C2 (stereo unspecified),-2.1,10.6,-3.7,4.9,-1.4,10.9,.,.
Cn1c(-c2c(N)n(CCc3ccccc3)c3nc4ccccc4nc23)nc2ccccc21,250.3*,.,-14.3,4.4,-4.2,i,235.0*,6.0
Nc1[nH]c(C(=O)c2ccccc2)c(-c2ccc(F)cc2)c1C(=O)c1c[nH]c2ccccc12,.,6.4,.,.,.,.,.,.
CC(=O)N1N=C(c2cccs2)CC1c1cccc([N+](=O)[O-])c1 (stereo unspecified),-8.3,1.6,32.6*,-11.9,-5.1,38.2*,.,.
COC(=O)C1=C(C)N(Cc2ccccc2)C(=NCc2cccc(C(F)(F)F)c2)N[C@H]1c1cccc(C(F)(F)F)c1,45.0*,.,-2.5,1.0,1.9,-246.2,8.7,3.9
Cc1ccc2nc(-c3ccccc3)cc(C(=O)NCC(c3ccco3)N(C)C)c2c1 (stereo unspecified),35.9*,-11.7,13.0,-5.4,-11.7,-228.4,1.0,-3.0
NC1=NC2(CCN(Cc3ccccc3)CC2)n2c(nc3ccccc32)N1,49.7*,2.2,-4.4,-1.1,-5.1,-244.7,27.8*,1.5
OC(c1cc(C(F)(F)F)nc2c(Cl)cc(Cl)cc12)C1CCCCN1 (stereo unspecified),31.3*,11.2,-41.6,11.6*,4.4,-139.5,1.2,3.1
S=C(CN1CCCC1=S)N1CCOCC1,-2.8,-0.2,-5.5,-2.1,8.1,14.2,.,.
COc1ccc(-n2c(Cn3c(=O)sc4ccccc43)nnc2SC)cc1,0.1,3.1,-32.6,11.8*,0.1,-0.3,.,.
Cc1cc2[nH]c3c4ccccc4nc(C)c3c2cc1C,34.7*,-14.2,-22.5,6.0,1.1,-171.6,68.0*,13.6
O=C(Nc1ccc(F)cc1)OCc1cn(Cc2ccccc2)nn1,.,-2.0,.,.,.,.,.,.
CC(C)(C)NC(=O)[C@@H](c1cccnc1)N(C(=O)c1ccco1)c1ccc(C(C)(C)C)cc1,.,0.8,.,.,.,.,.,.
CCOC(=O)c1cnn(-c2ccccc2)c1NC(=O)CN1CCOCC1,1.0,-7.2,-15.4,13.5*,-4.8,-4.8,.,.
COc1cc(NC(=O)C2CCCN(S(=O)(=O)c3cccc4cccnc34)C2)cc(OC)c1 (stereo unspecified),.,-12.7,.,.,.,.,.,.
COc1cc2cc3c(N)c(C(=O)Nc4sc(C)c(C)c4C#N)sc3nc2cc1OC,117.3*,-2.3,-10.0,7.3,6.4,i,22.5*,-0.4
COC[C@@H]1CCCN1c1ccc2c(c1)OCCCN(C1CC1)S2(=O)=O,.,-4.5,.,.,.,.,.,.
COc1ccc(C(CNC(=O)Cc2cccs2)N(C)C)cc1 (stereo unspecified),84.8*,-0.8,-2.8,-0.5,1.6,i,-4.8,-4.2
Cc1ccccc1NC(=O)OC1CC2CC1[C@H]1CCCCN1[C@H]2Cc1ccccc1 (stereo partly specified),.,9.1,.,.,.,.,.,.
COc1ccc2nc(NC(=O)CCn3cccc3)sc2c1,-2.1,-30.5,20.5,2.5,-2.9,12.6,.,.
Cc1cc(C(=O)NCC(c2ccco2)N(C)C)ccc1[N+](=O)[O-] (stereo unspecified),34.4*,-0.4,-5.3,2.3,-4.3,-214.4,25.6*,2.2
COc1ccc(Cn2cc(CN3[C@@H](CC(C)C)COc4cccc(F)c4S3(=O)=O)nn2)cc1,.,-2.8,.,.,.,.,.,.
SMILES,OPRM1-OPRD1 ag,sPLA2-III inh,HTR5A inv ag,HTR5A ag,HTR2A ag,MOR-DOR inv ag,OPRM1-D1 ag cf,HTR5A ag counter
COC(=O)C1=C(C)N(Cc2ccccc2)C(=NCc2cccc(C(F)(F)F)c2)N[C@H]1c1cccc(F)c1,23.0*,2.6,-10.1,4.0,2.4,-126.1,0.9,21.3*
COc1ccc(OC)c(N(CC(=O)Nc2cccnc2)S(=O)(=O)c2ccc(C)cc2)c1,65.4*,-9.8,-9.1,4.8,-3.4,-367.6,46.7*,-0.1
O=C(Nc1ccccc1F)c1ccc(Br)o1,-2.9,1.9,13.3,13.0*,4.5,16.4,.,.
CC[n+]1c(/C=C/N(C)c2ccccc2)n(-c2ccccc2)c2ccc(-c3nc4ccccc4s3)cc21,21.7*,.,-36.8,9.9*,20.3*,-104.0,-2.4,-4.8
C[C@H](CO)N1C[C@H](C)[C@@H](CN(C)C(=O)c2ccccc2)Oc2cc(C#C[C@@H](C)O)ccc2S1(=O)=O,.,8.5,.,.,9.5,.,.,.
CCOC(=O)N/N=C/c1cn(Cc2ccc(Cl)cc2)c2ccccc12,-1.4,-13.3,-5.3,1.6,-5.2,6.9,.,.
Cc1ccc(NC(=O)CSc2nc(O)cc(=O)n2-c2ccc(C)cc2)cc1,-3.5,6.9,1.5,-0.7,-1.9,18.3,.,.
Cc1ccc(OCCSCc2nnc(NC(=O)Nc3cccc(Cl)c3)s2)cc1,19.3*,-3.3,-16.7,4.6,1.7,-100.2,-1.7,0.4
COC(=O)C1=C(C)N(Cc2ccccc2)C(=NCCc2c[nH]c3ccccc23)N[C@H]1c1cccc(C(F)(F)F)c1,21.7*,.,-36.2,12.6,10.2,-99.7,1.1,2.4
COc1ccc(C(CNC(=O)c2cncc(Br)c2)N(C)C)cc1 (stereo unspecified),274.2*,3.3,3.4,-1.2,-1.5,i,232.1*,-1.2
Cc1cc(C)cc(N(CC(=O)NC2CCC(C)CC2)S(=O)(=O)c2cccs2)c1 (stereo unspecified),.,3.4,.,.,.,.,.,.
CN(Cc1cn(CC2CCCCC2)nn1)S(=O)(=O)c1ccccc1Br,.,-2.4,.,.,.,.,.,.
C=CCn1c(SCC(=O)NCC2CCCO2)nc2scc(-c3ccc(OC)cc3)c2c1=O (stereo unspecified),-1.6,-4.1,-1.6,-4.1,2.9,10.7,.,.
Cc1cc(O)c(/C=N/Nc2ccc(F)cc2)c(=O)o1,.,1.7,.,.,4.3,.,.,.
CCCCOCCCNC(=O)C[C@H]1C(=O)N(Cc2ccc(OC)cc2)C2=CCCC[C@@]21C(=O)OCC,.,-2.5,.,.,.,.,.,.
Cc1cccc(NC(=S)NC(=O)CCc2ccccc2)c1,18.1*,-4.2,-0.4,0.1,-0.3,-98.0,351.9*,-0.8
